Measured values as given in the supplement of paper PMC6089552.
Out of some 3,200 compounds screened, about 300 (9.4%) showed activity. For the sample, actives were picked, then their nearest neighbours and some compounds at random.

Tested on: A673/TR/shEF
Experiment: cell viability (LOESS-normalised, relative to median of negative controls) (log2 ratio); higher = more viable cells (less compound effect), active = hit call of the paper (over 3 MAD below the median)
Conditions: treatment time: 72 h
Outline: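 Doxycycline, present or absent from 24 h before compounds, was used to induce EWS-FLI1 shRNA knockdown in A673/TR/shEF Ewing sarcoma cells at 1,500 per well in 384-well plates. Cells then received library compounds at two or more concentrations, or DMSO controls, for three days. Viability was measured by CellTiter-Glo luminescence on an Envision reader, and per-plate LOESS correction, division by the negative-control median and log2 transformation followed.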

[1] = 0.25 µM, library screen: screen1, EWS-FLI1 expression: high (no doxycycline)
[2] = 0.25 µM, library screen: screen1, EWS-FLI1 expression: low (doxycycline-induced shRNA knockdown)
[3] = 2.5 µM, library screen: screen1, EWS-FLI1 expression: high (no doxycycline)
[4] = 2.5 µM, library screen: screen1, EWS-FLI1 expression: low (doxycycline-induced shRNA knockdown)
[5] = 0.103 µM, library screen: screen3, EWS-FLI1 expression: high (no doxycycline)
[6] = 0.103 µM, library screen: screen3, EWS-FLI1 expression: low (doxycycline-induced shRNA knockdown)
[7] = 0.308 µM, library screen: screen3, EWS-FLI1 expression: high (no doxycycline)
[8] = 0.308 µM, library screen: screen3, EWS-FLI1 expression: low (doxycycline-induced shRNA knockdown)
[9] = 0.926 µM, library screen: screen3, EWS-FLI1 expression: high (no doxycycline)
[10] = 0.926 µM, library screen: screen3, EWS-FLI1 expression: low (doxycycline-induced shRNA knockdown)
[11] = 2.8 µM, library screen: screen3, EWS-FLI1 expression: high (no doxycycline)
[12] = 2.8 µM, library screen: screen3, EWS-FLI1 expression: low (doxycycline-induced shRNA knockdown)
[13] = 8.3 µM, library screen: screen3, EWS-FLI1 expression: high (no doxycycline)
[14] = 8.3 µM, library screen: screen3, EWS-FLI1 expression: low (doxycycline-induced shRNA knockdown)
[15] = 25 µM, library screen: screen3, EWS-FLI1 expression: high (no doxycycline)
[16] = 25 µM, library screen: screen3, EWS-FLI1 expression: low (doxycycline-induced shRNA knockdown)
[17] = 0.25 µM, library screen: screen2, EWS-FLI1 expression: high (no doxycycline)
[18] = 0.25 µM, library screen: screen2, EWS-FLI1 expression: low (doxycycline-induced shRNA knockdown)
[19] = 2.5 µM, library screen: screen2, EWS-FLI1 expression: high (no doxycycline)
[20] = 2.5 µM, library screen: screen2, EWS-FLI1 expression: low (doxycycline-induced shRNA knockdown)

Measured: cell viability (log2)

COc1ccc(-c2coc3cc(OC(C)=O)cc(OC(C)=O)c3c2=O)cc1
inactive: [1] 0.0854 | [2] -0.00831 | [3] 0.156 | [4] 0.114

COc1c(O)cc2occ(-c3ccc(O)cc3)c(=O)c2c1O
inactive: [1] 0.15 | [2] 0.0261 | [3] 0.0979 | [4] 0.0895

CC(=O)O[C@H]1CC[C@]2(C)[C@H]3CC=C4[C@@H]5CC(C)(C)CC[C@]5(C(=O)O)CC[C@@]4(C)[C@]3(C)CC[C@H]2C1(C)C
inactive: [1] 0.0325 | [2] 0.0553 | [3] 0.0391 | [4] 0.0458

Cc1nnc(C(C)C)n1C1C[C@H]2CC[C@@H](C1)N2CC[C@H](NC(=O)C1CCC(F)(F)CC1)c1ccccc1 (some centres not stated)
inactive: [5] 0.00773 | [6] 0.0537 | [7] 0.179 | [8] 0.0864 | [9] 0.11 | [10] 0.0142 | [11] 0.152 | [12] 0.0241 | [13] 0.00455 | [14] 0.0886 | [15] 0.0767 | [16] 0.0769

C=C1C(=O)OC2CC1C(OC(C)=O)C/C(C)=C/CC/C(C)=C\CCC2(C)O (configuration not stated)
inactive: [1] 0.18 | [2] 0.0249 | [3] 0.0625 | [4] -0.139

O=C1c2ccc(O)cc2OC(c2cc(O)c(O)c(O)c2)C1O (configuration not stated)
inactive: [1] 0.0896 | [2] 0.0484 | [3] 0.165 | [4] 0.11

Nc1nc(Cl)nc2c1ncn2[C@H]1C[C@H](O)[C@@H](CO)O1
active: [13] -0.402 | [15] -1.32 | [16] -0.402
inactive: [5] 0.0389 | [6] -0.0254 | [7] 0.0133 | [8] 0.0217 | [9] 0.0147 | [10] 0.0591 | [11] -0.0664 | [12] 0.0972 | [14] -0.0455

OC[C@H]1O[C@@H](n2cnc3c(NC4CCCC4)nc(Cl)nc32)[C@H](O)[C@@H]1O
inactive: [17] 0.143 | [18] 0.038 | [19] 0.169 | [20] 0.0636

Nc1ncnc2c1ncn2[C@H]1C[C@H](O)[C@@H](CO)O1
inactive: [1] 0.0888 | [2] 0.137 | [3] 0.0495 | [4] 0.162

Nc1nc(Cl)nc2c1ncn2[C@@H]1O[C@H](CO)[C@@H](O)[C@@H]1F
active: [11] -0.287 | [13] -1.27 | [15] -3.63 | [16] -0.69
inactive: [5] 0.0438 | [6] 0.0567 | [7] 0.104 | [8] 0.0694 | [9] -0.027 | [10] 0.0481 | [12] 0.0753 | [14] -0.0627

Nc1nc(Cl)nc2c1ncn2[C@@H]1O[C@H](CO)[C@@H](O)[C@H]1O
inactive: [17] 0.323 | [18] 0.0766 | [19] 0.0971 | [20] -0.0176

Nc1nc(Cl)nc2c1ncn2[C@@H]1O[C@H](COP(=O)(O)OP(=O)(O)OP(=O)(O)O)[C@H](O)C1O (some centres not stated)
inactive: [17] 0.146 | [18] 0.0571 | [19] 0.0213 | [20] 0.0355

CC1(NCC(O)COc2cccc3[nH]ccc23)CCC(C(C)(C)NC(=O)CBr)CC1 (configuration not stated)
inactive: [17] 0.126 | [18] 0.0547 | [19] 0.106 | [20] 0.0182

CCOc1c(Br)cc(C=C(C#N)c2nn(-c3ccccc3)c(N)c2C#N)cc1OC
inactive: [1] 0.0856 | [2] 0.124 | [3] 0.0719 | [4] 0.193

CCOC(=O)c1c[nH]c2c(C)cccc2c1=O
inactive: [1] 0.111 | [2] 0.0771 | [3] 0.1 | [4] -0.0609

CC[C@H]1OC(=O)[C@H](C)[C@@H](O[C@H]2C[C@@](C)(OC)[C@@H](O)[C@H](C)O2)[C@H](C)[C@@H](O[C@@H]2O[C@H](C)C[C@H](N(C)C)[C@H]2O)[C@](C)(O)C[C@@H](C)[C@@H]2N[C@@H](COCCOC)OC([C@H]2C)[C@]1(C)O
inactive: [1] 0.163 | [2] 0.065 | [3] 0.143 | [4] 0.0253

COc1cc(O)c2c(=O)c(-c3ccc(O)cc3)coc2c1
inactive: [1] -0.0342 | [2] 0.0164 | [3] 0.131 | [4] 0.0327

O=C1CCCCC/C=C\CCCCCCCCO1
inactive: [1] -0.00728 | [2] 0.0186 | [3] 0.143 | [4] 0.0924

CCCCCCCCCCCCCCCCCC(=O)NCC(COP(=O)([O-])OCC[N+](C)(C)C)OC (configuration not stated)
inactive: [17] 0.255 | [18] 0.0758 | [19] 0.173 | [20] 0.0504

Cc1cc(Nc2cc(CN3CCOCC3)c3nc(C)c(Cc4ccc(Cl)cc4F)n3n2)n[nH]1
inactive: [5] 0.0112 | [6] 0.0393 | [7] -0.00623 | [8] -0.00356 | [9] -0.0578 | [10] 0.0432 | [12] -0.0123
active: [11] -0.183 | [13] -0.442 | [14] -0.142 | [15] -1.04 | [16] -0.863

COc1c2ccoc2c(OC)c2oc(=O)ccc12
inactive: [1] 0.157 | [2] -0.0309 | [3] 0.197 | [4] 0.0899

CC1Cc2ccccc2N1C(=S)Nc1ccc2nccnc2c1 (configuration not stated)
inactive: [1] 0.139 | [2] 0.113 | [3] 0.133 | [4] 0.0139

CC[C@H](C)C(=O)O[C@H]1C[C@@H](C)C=C2C=C[C@H](C)[C@H](CC[C@@H]3C[C@@H](O)CC(=O)O3)[C@H]21
inactive: [1] 0.0174 | [2] -0.0358 | [3] 0.109 | [4] 0.0431

CC[C@H](C)C(=O)O[C@H]1CCC=C2C=C[C@H](C)[C@H](CC[C@@H]3C[C@@H](O)CC(=O)O3)[C@H]21
inactive: [1] 0.147 | [2] 0.00215 | [17] 0.167 | [18] 0.108 | [3] 0.0603 | [4] -0.0998 | [19] 0.145 | [20] 0.0674

CCC(C)(C)C(=O)O[C@H]1C[C@@H](C)C=C2C=C[C@H](C)[C@H](CC[C@@H]3C[C@@H](O)CC(=O)O3)[C@H]21
active: [15] -1.27 | [16] -1.32
inactive: [5] 0.14 | [6] 0.05 | [1] 0.0551 | [2] -0.0746 | [7] 0.153 | [8] 0.105 | [9] 0.0408 | [10] 0.0447 | [3] 0.0209 | [4] -0.321 | [11] 0.107 | [12] -0.0366 | [13] -0.0829 | [14] -0.13

COCCn1c2c([n+](Cc3cnccn3)c1C)C(=O)c1ccccc1C2=O
active: [5] -3.94 | [6] -2.36 | [7] -3.88 | [8] -4.02 | [9] -3.96 | [10] -4.06 | [11] -4.31 | [12] -4.17 | [13] -4.31 | [14] -4.28 | [15] -4.31 | [16] -4.3

CC(=O)OCC(=O)[C@@]1(O)CC[C@H]2[C@@H]3CC[C@@H]4C[C@H](O)CC[C@]4(C)[C@H]3C(=O)C[C@@]21C
inactive: [1] 0.128 | [2] 0.0697 | [3] 0.109 | [4] -0.0114

COc1ccc(-c2cc(=O)c3ccccc3o2)cc1OC
inactive: [1] -0.0122 | [2] 0.00789 | [3] 0.068 | [4] 0.128

C=C[C@@H](C1=CC(=O)C(OC)=C(OC)C1=O)c1ccccc1
active: [1] -0.165
inactive: [2] 0.026 | [3] -0.00361 | [4] 0.0945

C=CC(C1=CC(=O)C(OC)=CC1=O)c1ccc(OC)cc1 (configuration not stated)
inactive: [1] 0.133 | [2] 0.135 | [3] 0.157 | [4] 0.265

C=CC(C1=CC(=O)C(OC)=CC1=O)c1ccccc1 (configuration not stated)
inactive: [1] 0.0774 | [2] 0.000535 | [3] 0.158 | [4] 0.101

COc1ccc(C2C3=C(CC(C)(C)CC3=O)OC3=C2C(=O)CC(C)(C)C3)cc1[N+](=O)[O-]
inactive: [1] 0.06 | [2] 0.0112 | [3] 0.134 | [4] -0.00188

CC1=C(O)C(=O)C(C(C)C)CC1 (configuration not stated)
inactive: [1] 0.0674 | [2] 0.0473 | [3] 0.0636 | [4] 0.0767

COc1ccc(C2CC(=O)c3c(OC)cc(O)cc3O2)cc1 (configuration not stated)
inactive: [1] 0.0309 | [2] -0.00204 | [3] -0.0215 | [4] 0.0561

CC1=C2[C@H]3OC(=O)[C@@H](C)[C@@H]3[C@@H](O)C[C@@]2(C)C=CC1=O
inactive: [1] 0.026 | [2] 0.0292 | [3] 0.113 | [4] 0.0749

CC(C)[C@@H](C)C=C[C@@H](C)[C@H]1CC[C@H]2C3=CCC4CC(=O)CC[C@]4(C)[C@H]3CC[C@]12C (some centres not stated)
inactive: [1] 0.0656 | [2] 0.0592 | [3] 0.126 | [4] 0.0808

C[C@@H]1C/C=C/C=C/C=C/C=C/[C@H](OC2O[C@H](C)[C@@H](O)[C@H](N)[C@@H]2O)C[C@@H]2O[C@](O)(C[C@@H](O)C[C@H]3O[C@@H]3/C=C/C(=O)O1)C[C@H](O)[C@H]2C(=O)O (some centres not stated)
inactive: [5] 0.0488 | [6] 0.0464 | [7] 0.0456 | [8] 0.0497 | [9] 0.0317 | [10] 0.0938 | [11] 0.0554 | [12] 0.0621 | [13] 0.0808 | [14] 0.0825 | [15] 0.128 | [16] 0.0916
